Bioassay records: PubChem, NMMLSC
VLA-4 inh = inhibition in a human VLA-4 binding assay. VLA-4 expressing cells, ligand binding flow cytometry. P13612. inhibition, % (about 7 µM as worked out from the volumes in the protocol). hit rate 0.2% among 330,000; in the data active = inhibition above about 50%
MEKK2wt PB1 HTS = raises or lowers MEK5 binding to wildtype human MEKK2 PB1 domain. bead flow cytometry, Alexa488-MEK5 binding to MEKK2 WT; actives lie on both sides. binding response (% of control), % at 10 µM. hit rate 1.1% among 290,000. AID 1531; in the data active = binding response below about 67% or above about 130%
MEKK3 PB1 HTS = MEKK3-MEK5 PB1 interaction, increase or decrease. hit rate 1.4% among 290,000. bead-based flow cytometry, Alexa488-MEK5 binding to MEKK3; actives lie on both sides; 0 = blocked by unlabeled MEK5, 100 = vehicle. binding response (% of control), % at 10 µM;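 active = binding response more than 3 SD above or below the average of its plate-row segment, actives on both sides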;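 note: Alexa488 bead fluorescence after subtracting the streptavidin-only scavenger bead signal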
MEKK2mut PB1 HTS = signal of MEK5 binding to mutant human MEKK2 PB1 domain; hit rate 0.35% among 290,000; bead flow cytometry, Alexa488-MEK5 binding to MEKK2 mutant; AID 1530; percent response, % at 10 µM; in the data active = percent response above about 24%, passing the limit was not always enough
VLA-4 allo CP = human VLA-4 allosteric modulation in cherry picked compounds; shares compounds with VLA-4 inh; hit rate 2% among 1,300; U937 cells, HUTS-21 LIBS mAb binding, flow cytometry; LDV ligand present at threefold Kd; inhibition, % at 6.7 µM; in the data active = inhibition above about 40%;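 note: 0% = ligand without compound and 100% = no ligand background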
* marks the source's active call; other numbers are inactive results; . = not tested or not shown. Hits are enriched below; roughly 2.2% of the tested compounds scored in any of these assays.

SMILES	VLA-4 inh	MEKK2wt PB1 HTS	MEKK3 PB1 HTS	MEKK2mut PB1 HTS	VLA-4 allo CP
COc1cccc(-c2nc(-c3ccccc3)nc(N3CCN(C)CC3)c2C#N)c1	10.5	136.0	100.0	12.0	.
CN(C(=O)CSc1nnc(C2CC2)n1-c1ccccc1)C1CCS(=O)(=O)C1 (centres undefined)	1.8	.	.	.	.
CC(Oc1ccc(Br)cc1)C(=O)NCC1(N2CCCCC2)CCCCC1 (centres undefined)	-6.1	.	.	.	.
Cc1ccc(CN2CCN(C(=O)c3ccncc3)CC2)cc1	11.1	88.0	85.0	-2.0	.
CCOc1cc(/C=C2\C(=N)N3N=C(S(C)(=O)=O)SC3=NC2=O)ccc1OCCOc1cccc(OC)c1	42.8	95.0	99.0	-7.0	-13.4
Cc1c(CCOC(=O)c2ccc(Cl)cc2Cl)sc[n+]1CC(=O)c1ccc(Br)cc1	39.6	.	.	.	.
COC(=O)c1ccc(C)c(NC(=O)c2ccc(Cl)c([N+](=O)[O-])c2)c1	53.8*	99.0	102.0	0.0	-15.1
CCN(CC)CCNC(=O)c1ccc(NC(=O)c2cccc(S(=O)(=O)Nc3ccc(C)cc3)c2)cc1	-2.1	114.0	106.0	1.0	.
COC(=O)c1cc2c(ccn2-c2ccc(F)cc2)n1C(C)C	62.9*	92.0	98.0	-5.0	10.4
CCOC(=O)c1c(NC(=O)CN(C)C)sc(C(=O)N(CC)CC)c1C	3.4	104.0	103.0	8.0	.
COC(=O)c1ccc(CNC(=O)CN(CCC(C)C)S(=O)(=O)c2ccc3c(c2)OCCO3)cc1	6.3	104.0	105.0	-1.0	.
CC1Cc2ccccc2N1c1ncnc(N)c1[N+](=O)[O-] (centres undefined)	52.6*	88.0	91.0	-5.0	15.6
O=C1C2C3C=CC(CO)(O3)C2C(=O)N1c1ccccc1-c1ccccc1 (centres undefined)	49.8*	96.0	101.0	1.0	4.4
Cc1ccc(S(=O)(=O)Nc2cccc(C(=O)NCC3CCCO3)c2)cc1F (centres undefined)	-2.3	.	.	.	.
N#C/C(=C\c1ccccc1[N+](=O)[O-])c1nc(C2CC2)cs1	11.0	95.0	96.0	-1.0	.
CCc1cccc(C)c1NC(=O)c1ccc2nc(N3CCOCC3)sc2c1	50.3*	102.0	106.0	1.0	4.4
COc1ccc(NC(=O)CCN2C(=O)c3cccc([N+](=O)[O-])c3C2=O)cc1	51.0*	102.0	102.0	4.0	-3.5
CCCn1c(SCC(=O)NC)nc2sc3c(c2c1=O)CCC3	57.2*	109.0	112.0	1.0	5.4
Nc1cc(C(=O)OCC(=O)NNC(=O)c2ccccc2)ccc1Cl	-12.2	.	.	.	.
Cc1c(NC(=O)c2c(F)c(F)c(F)c(F)c2F)c(=O)n(-c2ccccc2)n1C	4.1	100.0	104.0	2.0	0.0
CCc1cccc(C)c1NC(=O)C1CCN(C(=O)c2ccc([N+](=O)[O-])cc2)CC1	56.4*	95.0	98.0	-5.0	1.3
COc1cc(Oc2ccccc2)nc(N)n1	-8.8	.	.	.	.
O=C(Nc1ccccc1)c1cc(S(=O)(=O)N2CCCCC2)ccc1N1CCOCC1	18.6	.	.	.	-0.2
Cc1ccc(C)c(NC(=O)c2cc(S(=O)(=O)N3CCCCC3)ccc2N2CCOCC2)c1	50.9*	.	.	.	3.8
COc1ccc(N2C(=O)CC(N(Cc3ccc(S(N)(=O)=O)cc3)C(C)=O)C2=O)cc1 (centres undefined)	14.1	97.0	98.0	-3.0	1.3
SMILES	VLA-4 inh	MEKK2wt PB1 HTS	MEKK3 PB1 HTS	MEKK2mut PB1 HTS	VLA-4 allo CP
COc1ccc(C2=NN(S(C)(=O)=O)C(c3cccs3)C2)cc1OC (centres undefined)	-6.3	85.0	91.0	-10.0	.
COc1ccc(C(=O)N2CCC(C(=O)Nc3ccccc3OC)CC2)cc1	57.0*	69.0	74.0	-10.0	-2.1
Cc1n[nH]c(=S)n(/N=C/c2cccs2)c1=O	-2.1	103.0	102.0	6.0	.
O=C(O)C1CCCCC1C(=O)Nc1ccc(Cl)cc1Cl (centres undefined)	4.6	103.0	107.0	4.0	.
CC1CCC(C(C)C)C(OC(=O)Cn2c(-c3ccc(Cl)cc3)[n+](C)c3ccccc32)C1 (centres undefined)	10.3	105.0	98.0	-3.0	.
NC(=O)C1CCN(C(=O)CN(C2CCCCC2)S(=O)(=O)c2ccc(F)cc2)CC1	-4.7	100.0	101.0	4.0	.
COc1ccc(C)cc1S(=O)(=O)Nc1ccc2c(c1)N(C(C)=O)CCC2	2.8	.	.	.	.
O=S(=O)(Nc1ncccn1)c1cc(Cl)ccc1Cl	-1.1	106.0	103.0	6.0	-6.7
Cc1ccsc1/C=C/C1=Cc2c(sc(NC(=O)CSc3n[nH]c(N)n3)c2C#N)C(C)(C)C1	-38.7	76.0	93.0	-12.0	.
COc1cccc(OC)c1OCCCCc1c(C)n[nH]c1C	58.6*	102.0	105.0	4.0	2.6
Cc1ccc(CNC(=O)C2CCCCN2S(=O)(=O)c2ccccc2)cc1 (centres undefined)	54.7*	103.0	108.0	-1.0	16.1
COCCCN(CC(=O)NCc1ccccc1)S(=O)(=O)c1ccc(C)cc1	13.3	106.0	108.0	6.0	4.0
Cc1c(NC(=O)c2cc3ccccc3c(=O)s2)c(=O)n(-c2ccccc2)n1C	53.5*	107.0	103.0	8.0	6.4
CC(NC(=O)NC1CCCCC1)c1ccc2c(c1)OCO2 (centres undefined)	40.6	87.0	89.0	-7.0	7.8
CC(=O)OC1OCCOC1NC(=S)Nc1cccc(C(F)(F)F)c1 (centres undefined)	7.5	93.0	103.0	-5.0	.
C#CC1CN(Cc2ccccc2)CC(C#C)N1C (centres undefined)	61.8*	108.0	111.0	6.0	2.7
Cc1cccc(Nc2sc(C(=O)c3cc4cc(Cl)ccc4o3)c(N)c2C#N)c1	18.6	93.0	105.0	4.0	.
O=C(c1cc(-c2cccs2)nc2ccccc12)N1CCN(S(=O)(=O)c2ccccc2)CC1	13.5	87.0	88.0	-4.0	-13.2
O=C(OCC(=O)N1CCOCC1)c1ccc[nH]c1=O	51.9*	106.0	103.0	-1.0	1.8
CCc1ccc(OCC(=O)N/N=C/c2ccc(OS(=O)(=O)c3ccc(C)cc3)c(OC)c2)cc1	-5.0	117.0	106.0	10.0	.
CCOc1ccc(CNC(=O)CCCC(=O)n2ncc3cc(C)ccc32)cc1	59.1*	102.0	100.0	-1.0	5.4
O=S(=O)(c1ccc(F)c(F)c1)N1CCN(Cc2ccc3c(c2)OCO3)CC1	-21.4	116.0	116.0	15.0	.
CCCN1CCN(CCCNC(=O)c2ccc3nc(N4CCC(C)CC4)sc3c2)CC1	9.6	114.0	101.0	8.0	-2.2
CCOc1ncnc2c1[nH]c1ccccc12	27.6	95.0	82.0	-6.0	13.7
COCCn1c(Cc2ccccc2)nnc1SCc1ccc([N+](=O)[O-])cc1	40.9	98.0	99.0	-1.0	5.4
Cc1ccccc1NC(=O)CON=C(N)c1ccccc1	16.4	.	.	.	.
O=C(O)Cc1c(C(=O)O)[nH]c2ccc(C(=O)O)cc12	-6.2	107.0	109.0	2.0	.
CCN(CC(=O)NCc1ccc(F)cc1)S(=O)(=O)c1ccc(C)cc1	2.2	101.0	102.0	0.0	2.0
